Here are results for 28 molecules from PubChem BioAssay (NCATS).

Test [1] relates to Nanoluciferase (engineered Oplophorus gracilirostris luciferase). Kind of test: Primary Nanoluciferase (NLuc) qHTS assay for identification of artifact compounds. (AID 1845222).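 Further: NLuc secreted into diluted conditioned medium of S16 cells; series mostly up to about 54 µM; 0% = DMSO and -100% = no enzyme.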 Summed up:
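NLuc from S16 cell medium (1:55) plus test compounds, 15 min, room temperature. Luminescence after Nano-Glo (1:100) addition, 5 min.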
On the technique in general: qHTS replaces the single test concentration by a dilution series.

Test [2] can be described thus: Primary redox qHTS assay for identification of artifact compounds. (AID 1845223).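 Further: 0% = DMSO and 100% = reference compound.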 Summed up:
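Redox-cycling detection via DTT (250 uM final) oxidation coupled to Amplex Red (25 uM)/HRP (250 mU/mL) in HBSS. 15 min preincubation plus 30 min after DTT, room temperature. Ex/Em 525/598 nm; 4-parameter Hill fit against DMSO and 10 uM DA3003.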

Unmarked numbers belong to inactive results. Records with an inconclusive call do not appear. Active and inactive are the calls of the source. The call rests on the fitted dose curve; in most records, active means well fitted curve in the direction sought with a large enough effect; inconclusive means small, poorly fitted or top-dose-only effect, or another doubt; inactive means no such curve, though single readings can be large; an effect the other way counts as inactive or inconclusive.

As for `C=C1CC[C@@H]2[C@](C)(CO)[C@H](O[C@@H]3O[C@H](CO)[C@@H](O)[C@H](O)[C@H]3O)CC[C@@]2(C)[C@@H]1C/C=C1/C(=O)OC[C@H]1O`, the Potency result in test [1] and in test [2] was “inactive” throughout.
Regarding `COC(=O)CCC1(C)C(C(C)(C)O)C(O)CC2(C)Oc3c(C)c4c(c(OC)c3CC21)C(=O)OC4` (stereo unspecified), the Potency result in test [1] and in test [2] was “inactive” each time.
Take `CC(=O)/C=C/C1(O)C(C)CC(O[C@@H]2O[C@H](CO)[C@@H](O)[C@H](O)[C@H]2O)CC1(C)C` (stereo partly specified): the Potency entry in test [1] and in test [2] was “inactive” throughout.
As for `CC1CCC2(NC1)OC1C(O)C3C4CCC5CC(O[C@@H]6O[C@H](CO)[C@@H](O)[C@H](O)[C@H]6O[C@@H]6O[C@@H](C)[C@H](O)[C@@H](O)[C@H]6O)CCC5(C)C4CCC3(C)C1C2C` (stereo partly specified), the Potency result in test [1] and in test [2] was “inactive” in each case.
For `C[C@H](O)C(O)(C(=O)OCc1ccccc1NC(=O)CCC(N)C(=O)O)[C@H](C)O` (stereo partly specified), the Potency result in test [1] and in test [2] was “inactive” throughout.
As to `CC/C=C/C=C/C1(C)OC(CC(CO)OC)=CC1=O` (stereo unspecified), the Potency result in test [1] and in test [2] was “inactive” in each case.
With `COC1OC(=O)C2=C1C1(C)CCCC(C)(C)C1CC2O` (stereo unspecified), the Potency entry in test [1] and in test [2] was “inactive” in each case.
`CN[C@H](CNC(=O)N1CCC[C@@H]([C@@H](OCCNC(=O)OC)c2cccc(Cl)c2)C1)C[C@H]1CCCOC1`: the Potency entry in test [1] and in test [2] was “inactive” each time.
Turning to `C[C@@H]1O[C@@H](O[C@H]2[C@H](O[C@H]3[C@H](O[C@H]4CC[C@@]5(C)C(CC[C@]6(C)C5CC=C5[C@@H]7CC(C)(C)C[C@@H](O)[C@]7(C)CC[C@]56C)C4(C)C)O[C@H](C(=O)O)[C@@H](O)[C@@H]3O)O[C@H](C(=O)O)[C@H](O)[C@@H]2O)[C@H](O)[C@H](O)[C@H]1O` (stereo partly specified), the activity, negative = inhibition in test [1] was 0.805% [at 11.6 µM]. For the same molecule, in test [2], the redox activity (% of DA3003) was 11.1% [at 11.5 µM].
Take `C[C@@H]1O[C@@H](OC[C@H]2O[C@@H](OCc3ccccc3)[C@H](O)[C@@H](O)[C@@H]2O)[C@H](O)[C@H](O)[C@H]1O`: the Potency result in test [1] and in test [2] was “inactive” throughout.
As for `CC1(C)CC=C(c2cnc3ccccc3c2)c2cc(C(=O)Nc3ccc(C(=O)O)cc3)ccc21`, the Potency result in test [1] and in test [2] was “inactive” throughout.
As to `C[C@@H]1C[C@@H](O)[C@@]23CO[C@]2(CO)C[C@@H](O)CC3[C@@]12CC(c1ccoc1)OC2=O` (stereo partly specified), the Potency result in test [1] and in test [2] was “inactive” each time.
Take `COCC1OC(OC(C)(C)C2CCC3(C)C=C(C4CCC5C4(C)CC(O)C4OC(C(C)(C)O)CCC45C)CCC3O2)C(NC(C)=O)C(O)C1O` (stereo unspecified): the Potency result in test [1] and in test [2] was “inactive” each time.
With `C=CCc1cc(OC)c(OC(C)C(O)c2ccc(O)c(OC)c2)c(OC)c1` (stereo unspecified), the Potency result in test [1] and in test [2] was “inactive” in each case.
`COc1ccc(-n2c(=O)[nH]c3cc(C(=O)NCc4ccc(Cl)cc4)sc3c2=O)nc1OC`: the Potency result in test [1] and in test [2] was “inactive” in each case.
On to `CC1(C)Oc2ncnc(N)c2N=C1c1ccc(C2CCC(CC(=O)O)CC2)cc1` (stereo unspecified), for which the Potency result in test [1] and in test [2] was “inactive” throughout.
Regarding `O=C(/C=C/c1ccc(O)cc1)O[C@@H]1C[C@@](O)(C(=O)O)C[C@@H](O)[C@@H]1O`, the Potency result in test [1] and in test [2] was “inactive” in each case.
Turning to `CC(=O)O[C@H]1[C@H](OC(=O)C(C)C)[C@]2(C)OC3(CC[C@]2(C)[C@H]2CCC[C@]4(CO4)[C@]12C)COC(=O)C3` (stereo partly specified), the Potency entry in test [1] and in test [2] was “inactive” throughout.
Consider `CC1(C)CC[C@]2(C(=O)O)CC[C@]3(C)C(=CCC4[C@@]5(C)CC[C@H](O[C@@H]6O[C@H](C(=O)O)[C@@H](O)[C@H](O)[C@H]6O)C(C)(C)C5CC[C@]43C)C2C1` (stereo partly specified), for which the Potency entry in test [1] and in test [2] was “inactive” in each case.
As to `CC(=O)O[C@@]1(C)[C@@H]2CC(=C(C)C)C(=O)C[C@@]2(C)CC[C@H]1OC(=O)C1(C)OC1C` (stereo partly specified), the Potency entry in test [1] and in test [2] was “inactive” in each case.
On to `OC[C@H]1O[C@@H](OCCc2ccccc2)[C@H](O[C@@H]2OC[C@@H](O)[C@H](O)[C@H]2O)[C@@H](O)[C@@H]1O`, for which the Potency result in test [1] and in test [2] was “inactive” in each case.
With `C[C@@H]1O[C@@H](O[C@H]2[C@H](OC(=O)[C@]34CCC(C)(C)C[C@H]3C3=CCC5[C@@]6(C)CC[C@H](O[C@@H]7O[C@H](CO[C@@H]8OC[C@H](O)[C@H](O)[C@H]8O)[C@@H](O)[C@H](O)[C@H]7O)C(C)(C)C6CC[C@@]5(C)[C@]3(C)C[C@H]4O)OC[C@@H](O)[C@@H]2O)[C@H](O)[C@H](O[C@@H]2OC[C@](O)(CO)[C@H]2O)[C@H]1O[C@@H]1OC[C@H](O)[C@H](O[C@@H]2OC[C@@H](O)[C@H](O)[C@H]2O)[C@H]1O` (stereo partly specified), the activity, negative = inhibition in test [1] is 0.577% [at 11.6 µM]. Besides, the redox activity (% of DA3003) in test [2] was 19.6% [at 11.5 µM].
Regarding `O=C(O)c1cccc(C(=O)CCC2OC(n3cnc4c(=O)[nH]cnc43)C(O)C2O)c1` (stereo unspecified), the Potency entry in test [1] and in test [2] was “inactive” throughout.
Turning to `Cc1cc(O[C@@H]2O[C@H](COC(=O)CC(=O)O)[C@@H](O)[C@H](O)[C@H]2O)c(C(C)C)cc1O`, the Potency entry in test [1] and in test [2] was “inactive” in each case.
On to `CCC(C)C(=O)OC[C@H]1O[C@H](O[C@H]2O[C@H](CO)[C@@H](O)[C@H](O)[C@H]2O)[C@H](O)[C@@H](O)[C@@H]1O` (stereo partly specified), for which the Potency result in test [1] and in test [2] was “inactive” each time.
For `COc1ccc2[nH]c(S(=O)Cc3ncc(C)c(OC)c3C)nc2c1` (stereo unspecified), the Potency result in test [1] and in test [2] was “inactive” each time.
In the case of `COc1ccc(C(=O)NCc2cc(C(C)C)no2)cc1OC1CCN(C)CC1`, the Potency entry in test [1] and in test [2] was “inactive” in each case.
Regarding `COc1ccc(C2C(C(=O)O)C(C(=O)O)C2c2ccc(OC)cc2O[C@@H]2O[C@H](CO)[C@@H](O)[C@H](O)[C@H]2O)c(O[C@@H]2O[C@H](CO)[C@@H](O)[C@H](O)[C@H]2O)c1` (stereo partly specified), the Potency entry in test [1] and in test [2] was “inactive” each time.
